Bioassay records from PubChem BioAssay.
This is a sample that favours compounds with a hit; in the whole collection about 1.8% have one here.
GLP1R cytotox = cytotoxic in the GLP-1 receptor inverse agonist counter-screen. HEK293 cAMP-luciferase reporter cells, luminescence, 24 h. Potency, µM (highest dose often 38.3 µM), without a hit: at the top dose activity change, negative = inhibition, actives largely listed as inhibitors. hit rate 0.13% among 410,000. AID 624418;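 further: loss of luciferase light is scored as toxicity; potency means the concentration at half of the fitted maximal effect; on the % scale 0 is the no-effect control and ±100 the full control effect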
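Compound-treated cells are incubated 24 hr at 37 deg C under 5% CO2 after a 12 hour attachment period, then luciferase detection reagent is added and luminescence is measured following 12 min at room temperature; lowered signal indicates toxicity.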
GLP-1R agonist = GLP-1 receptor (human) agonism; P43220; hit rate 0.007% among 380,000; AID 624172; HEK293 GLP-1R CRE-luciferase, luminescence, 4-6 h; cells express a hypersensitive GLP-1R form; Potency, µM (titrated, usually from 45.6 µM), for inactives: at the highest dose activation, most hits filed as activators; further: potency means the concentration at half of the fitted maximal effect; % of control where 0% means no effect
GLP-1R inv ag = acts as inverse agonist at human GLP-1 receptor; Potency, µM (series often up to 38.3 µM), for the others: top-dose activity change, negative = inhibition, actives largely listed as inhibitors; hit rate 1.6% among 410,000; HEK293 GLP-1R CRE-luciferase, luminescence, 24 h; GLP-1R form is constitutively active; P43220; AID 624417; further: potency means the concentration at half of the fitted maximal effect; on the % scale 0 is the no-effect control and ±100 the full control effect; nearly all actives have a fitted effect of over 55% in size
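Using stably transfected HEK293 (constitutively active GLP-1R, cAMP-luciferase reporter), compounds were incubated 24 hr and luciferase measured by luminescence.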
TSHR antagonist = antagonists of human thyroid stimulating hormone receptor; P16473; TSHR-expressing cells, TSH-stimulated cAMP HTRF, 2 h; stronger effect = lower value; activity change, negative = inhibition, % at 11.5 µM; hit rate 0.2% among 330,000; AID 504810;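 active means activity change below a set negative limit, meaning inhibition stronger than a set level, cut at about -70% in these data; inconclusive means activity change between two set negative limits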; further: on the % scale 0 is the no-effect control and ±100 the full control effect
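Read-out is FRET at 665 nm (cryptate excitation 337 nm) from a cryptate-tagged anti-cAMP antibody, competed by cell cAMP against cAMP-d2. Compounds are tested on freshly harvested TSHR cells challenged with 4nM TSH (EC80) for 2 hours at 37 deg C.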
PTHR1 agonist = agonists of human PTHR1 parathyroid hormone receptor; Q03431; HEK293 GP2 PTHR1 cells, GloSensor cAMP luminescence, 1 h; hit rate 0.075% among 410,000; Potency, µM (series often up to 115 µM), for the others: top-dose activation, hits mostly activators; AID 743266; further: potency means the concentration at half of the fitted maximal effect; nearly all actives have a fitted effect of over 55% in size
Target sequence (Q03431 whole entry, looked up): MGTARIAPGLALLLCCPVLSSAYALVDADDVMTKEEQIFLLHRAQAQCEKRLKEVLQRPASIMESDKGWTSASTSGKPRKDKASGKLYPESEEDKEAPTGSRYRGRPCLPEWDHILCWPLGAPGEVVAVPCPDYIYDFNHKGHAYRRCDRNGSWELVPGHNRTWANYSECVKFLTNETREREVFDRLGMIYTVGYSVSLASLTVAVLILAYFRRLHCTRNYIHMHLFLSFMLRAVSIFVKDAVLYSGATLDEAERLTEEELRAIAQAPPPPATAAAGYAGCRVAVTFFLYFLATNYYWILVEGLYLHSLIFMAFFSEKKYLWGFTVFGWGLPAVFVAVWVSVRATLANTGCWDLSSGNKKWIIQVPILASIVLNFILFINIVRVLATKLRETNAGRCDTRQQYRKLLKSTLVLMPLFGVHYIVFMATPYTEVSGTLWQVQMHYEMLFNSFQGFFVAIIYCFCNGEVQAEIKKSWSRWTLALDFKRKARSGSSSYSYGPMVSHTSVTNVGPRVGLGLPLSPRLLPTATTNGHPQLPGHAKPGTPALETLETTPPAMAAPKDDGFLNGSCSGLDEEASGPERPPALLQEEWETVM
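HEK-293-derived GP2 cells expressing PTHR1 and a GloSensor cAMP reporter, 3,000/well, plated overnight, given luciferin plus IBMX (each 0.5 mM as added) for 1 h at 37 °C, then compound for 1 h at 37 °C. Luminescence was read after 15 min at room temperature.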
An asterisk follows results filed as active; i = inactive; ? = inconclusive; / = no result given; [ ] = another dose, or the depositor's remark. Unless noted, the call rests on the fitted dose curve; in most records, active means well fitted curve in the direction sought with a large enough effect; inconclusive means small, poorly fitted or top-dose-only effect, or another doubt; inactive means no such curve, though single readings can be large; an effect the other way counts as inactive or inconclusive.

SMILES	GLP1R cytotox	GLP-1R agonist	GLP-1R inv ag	TSHR antagonist	PTHR1 agonist
Cc1ccc(NC(=O)c2nc(-c3ccncc3)no2)c(Cl)c1	-20%	/	-4%	/	i
O=C(CN1CCN(CC(=O)Nc2ccc3c(c2)OC2(CCCCC2)O3)CC1)Nc1cccc(F)c1	?	-7%	10µM*	/	i
Cc1ccc(-c2nc(CS(=O)CC(=O)NC(C)CCc3ccccc3)c(C)o2)cc1 (centres undefined)	-1%	0%	8.9µM*	-13	-14%
OC[C@H]1O[C@@H](n2cnc3c2NC=NC[C@H]3O)C[C@@H]1O	/	-4%	/	/	/
COc1cccc(Cn2c(SCC(=O)N(C)c3ccccc3)nc3ccccc32)c1	-4%	/	?	/	-35%
O=C(NC(=S)Nc1ccccn1)c1ccccc1	?	-7%	10µM*	-31	-61%
CCOC(=O)c1sc2nc(C)nc(NCc3ccc(Cl)cc3)c2c1C	-9%	12%	?	-12	-53%
Cc1ccc(-n2nc(CO)c(C(=O)NCCCc3ccccc3)n2)cc1	4%	/	-31%	/	-10%
Nc1ccccc1C(=O)NCC1(c2ccccc2)CCCC1	0%	-4%	3.2µM*	3	-23%
O=c1c2cnn(-c3ccccc3)c2nc(-c2cccs2)n1-c1cccc(Cl)c1	-5%	5%	8.9µM*	6	-36%
CCn1cc(/C=C(\NC(=O)c2ccc(C)cc2)C(=O)NCCCn2ccnc2)c2ccccc21	2%	12%	-18%	/	i
CSc1cccc(NS(=O)(=O)c2ccc(-c3coc(C)n3)cc2)c1	0%	0%	8.9µM*	-30	-32%
CCc1cccc(NC(=O)Cn2c(=O)n(CCc3ccc(OC)c(OC)c3)c(=O)c3ccccc32)c1	4%	-2%	-4%	/	?
C=CCOC(=O)C(C#N)c1nc2ccccc2nc1N1CCC(C(=O)OCC)CC1 (centres undefined)	-3%	8%	6.3µM*	-8	i
COC(=O)c1cn(NC(=O)c2cc([N+](=O)[O-])ccc2F)c(=O)c2ccccc12	-6%	1%	1.6µM*	-1	-11%
C/C(Cl)=C\Cn1c(O)c(N=NC(N)=S)c2ccccc21	1.6µM*	?	?	-3	-7%
CC(C)NCC(O)Cn1c2c(c3ccccc31)CCc1c-2cnn1-c1ccccc1 (centres undefined)	?	-36%	10µM*	2	-11%
Cc1ccc(NC(=O)CSc2ccc(-c3cccs3)nn2)cc1Cl	-3%	/	2%	/	16%
CCOc1ccc(C(=O)Nc2nnc(SCC(=O)NCC3CCCO3)s2)cc1 (centres undefined)	13%	-5%	2µM*	6	-17%
O=C(Nc1ccc(Cl)c(S(=O)(=O)N2CCOCC2)c1)c1ccc2c(c1)OCCO2	-20%	2%	-28%	-7	-32%
Cc1cc(NCCCN2CCOCC2)n2nc(C)c(-c3ccccc3)c2n1	0%	26%	4.5µM*	3	-13%
CC(C)Cc1ccc(CN2CCCC(NC(=O)c3ccoc3)C2)cc1 (centres undefined)	?	3%	8.9µM*	1	-19%
Cc1ccc(S(=O)(=O)c2c(C)nn(C(C)(C)C)c2OC(=O)c2ccco2)cc1	-27%	-21%	?	17	-8%
CCOC(=O)c1c(NC(=O)CSc2nnnn2-c2ccccc2OCC)sc2c1CC(C)(C)NC2(C)C	?	10%	10µM*	9	-34%
CCOc1ccc(C(C(=O)NC2CCCC2)N(CCCO)C(=O)c2ccc(-c3ccccc3)[nH]2)cc1 (centres undefined)	5%	-6%	13µM*	-7	-19%
SMILES	GLP1R cytotox	GLP-1R agonist	GLP-1R inv ag	TSHR antagonist	PTHR1 agonist
O=C(c1ccc(OC2CCN(Cc3ccc(C(F)(F)F)cc3)CC2)cc1)N1CCCCC1	-4%	6%	?	7	-23%
Cc1cc(C)c(S(=O)(=O)N2CCN(C(=O)c3ccc(-n4nc(C)c(Cl)c4C)cc3)CC2)c(C)c1	7%	1%	7.1µM*	/	-11%
CCN(CC)CCOC(=O)c1ccc(N)cc1Cl	/	-4%	/	/	/
CC(C)(C)C(=O)NC(=S)NNC(=O)c1ccncc1	8%	2%	-19%	4	-8%
Cc1c(N2C(=O)/C(=C/c3ccccc3)SC2=S)c(=O)n(-c2ccccc2)n1C	-22%	-13%	?	-4	i
COc1ccc(C2CC(c3cccs3)=NN2C(=O)CSc2nc3ccccc3s2)cc1 (centres undefined)	-3%	-7%	?	-8	-7%
COc1ccccc1NC(=O)CC1CCCC1	2%	9%	11%	-1	-2%
CC(NCC(=O)NCC(=O)Nc1ccc(F)cc1)c1cccc(C(F)(F)F)c1 (centres undefined)	-7%	1%	?	/	i
O=C(Nc1ccccc1C(=O)OCc1cc(=O)n2ccsc2n1)c1ccc(Cl)cc1	1%	/	-2%	/	i
CCOC(=O)c1ccc(N2C(=O)c3n[nH]c(-c4ccco4)c3C2c2ccc(OCC)cc2)cc1 (centres undefined)	-29%	/	11µM*	/	-36%
COc1cccc(Cn2c(=O)n(CC3CCC(C(=O)N4CCCCC4)CC3)c(=O)c3sccc32)c1 (centres undefined)	-25%	/	?	/	-90%
CCOc1ccccc1-n1nnc(S(=O)(=O)c2ccc(C)cc2)c1N	-3%	1%	10%	/	-15%
O=C(CSc1nnc(CNC(=O)c2c(F)cccc2Cl)o1)Nc1cccc(F)c1	1%	/	2%	/	6%
Cc1ccc(-n2cc(-c3ccccc3)c3c(N4CCCCC4)ncnc32)cc1	-4%	/	-1%	/	?
COc1cc(OC)c(NC(=O)NCc2ccc3c(c2)CCN3C(=O)c2ccccc2)cc1Cl	6%	/	-13%	/	-5%
CN1C[C@@H]2C(c3ccc(C(F)(F)F)cc3)C3(c4ccc(C#N)cc4)CC2(C3)[C@H]1c1ccccc1 (some centres undefined)	-27%	-2%	10µM*	34	i
CCN(CC)c1ccc(C(=O)NCc2ccc3c(c2)CCN3C(=O)c2ccccc2)cc1	1%	/	-1%	/	-6%
COc1cccc(NS(=O)(=O)c2ccc3c(c2)N(C)C(=O)CC(=O)N3C)c1	-5%	/	-8%	/	i
CCCC[C@@H](CN[C@H](C)CNC)NCC1CCC(C(C)(C)C)CC1 (some centres undefined)	?	-2%	11µM*	-4	i
O=C(Nc1ccccc1Cl)NN1CCCCCC1	1%	27%	2µM*	/	-6%
O=S(=O)(O)c1cc(O)c2c(N=Nc3ccc(Nc4ccccc4)c4c(S(=O)(=O)O)cccc34)cc(S(=O)(=O)O)cc2c1	/	-3%	/	/	/
COCCn1nnnc1C(c1cc2cc(C)ccc2[nH]c1=O)N1CCN(C2CCCCC2)CC1 (centres undefined)	11µM*	0%	21%	11	-2%[57.5 µM]
